The source of these data is PubChem BioAssay (EPA / NIEHS).

Values joined by “and” are separate entries in the source; they are usually repeats but may differ in a detail not shown here. Equal values may be shown once. Some structures have more than one record in an assay (separate samples or runs), and their calls can disagree. Active and inactive are the calls of the source. The calls were made as follows: active = hit-call score of the fitted dose curve at least 0.9, where 1 is the maximum; inactive = score below 0.9.

For test [1], the target named is Bile acid receptor (Homo sapiens) (UniProt Q96RI1). The test is described as follows: ATG_IR1_CIS: Attagene CIS-FACTORIAL HepG2 Assay for human Nuclear Receptor Subfamily 1 Group H Member 4 (NR1H4), IR1 submotif (AID 2282946). Particulars: IR1 reporter transcription, actives raise or lower the signal. The method in brief: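 HepG2 cells transiently transfected with multiplexed cis-element reporter units read endogenous transcription factor activity. After 24 h compound exposure, reporter mRNA was quantified by RT-PCR, fluorescent labelling, HpaI digestion and capillary electrophoresis; bidirectional fitting versus DMSO baseline.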
Chain of Bile acid receptor (Homo sapiens) (Q96RI1 whole entry, looked up): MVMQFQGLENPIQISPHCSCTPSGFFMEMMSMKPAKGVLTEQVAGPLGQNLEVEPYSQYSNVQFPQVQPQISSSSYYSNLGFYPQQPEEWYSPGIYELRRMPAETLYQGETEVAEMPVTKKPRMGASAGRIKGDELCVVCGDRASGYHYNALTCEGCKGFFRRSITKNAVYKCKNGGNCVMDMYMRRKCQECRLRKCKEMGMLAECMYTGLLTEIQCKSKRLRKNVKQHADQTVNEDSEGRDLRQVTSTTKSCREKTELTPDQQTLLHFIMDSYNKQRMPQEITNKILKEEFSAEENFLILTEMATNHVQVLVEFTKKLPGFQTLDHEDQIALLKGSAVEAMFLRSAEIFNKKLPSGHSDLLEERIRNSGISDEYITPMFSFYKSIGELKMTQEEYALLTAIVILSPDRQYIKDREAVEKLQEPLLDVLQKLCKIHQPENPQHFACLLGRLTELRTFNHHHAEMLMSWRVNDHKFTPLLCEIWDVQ

Test [2] is described as follows: ATG_ISRE_CIS: Attagene CIS-FACTORIAL HepG2 Assay for human Interferon Regulatory Factor 1 (IRF1) binding to an Interferon-Stimulated Response Element (ISRE) (AID 2282948). Conditions: HepG2 ISRE cis-reporter (Attagene), mRNA transcription readout; actives raise or lower the signal. The method in brief: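 Endogenous transcription factor activity read as reporter transcript abundance via RT-PCR and capillary electrophoresis. HepG2 cells transiently transfected, 24 h chemical exposure. Gain or loss fitted against DMSO baseline.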

Test [3] in a line: ATG_M_32_CIS: Attagene CIS-FACTORIAL HepG2 Assay for M32 Transcription Factor (Internal Marker) (AID 2282949).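 Also: background control marker of the multiplexed CIS panel rather than a real target.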 Conditions: HepG2 Attagene cis-factorial M32 reporter, mRNA; actives raise or lower the signal. The method in brief: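 HepG2 transfectants (cis-regulated reporter transcription units) dosed 24 h. Reporter mRNA by RT-PCR plus CE, analysed as gain or loss relative to DMSO.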

The target in test [4] is Hypoxia-inducible factor 1-alpha (Homo sapiens) (UniProt Q16665). Description: ATG_HIF1a_CIS: Attagene CIS-FACTORIAL HepG2 Assay for human Hypoxia Inducible Factor 1 (HIF1A) (AID 2282951). Particulars: HepG2 Attagene cis-factorial HIF1a reporter transcription; actives raise or lower the signal. The method in brief:
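Dosed 24 h, transfected HepG2 cells yielded total RNA whose reporter transcripts were RT-PCR-amplified and sized by capillary electrophoresis using fluorescent labelling; DMSO defined baseline, with gain and loss of signal both fitted.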

Test [5] deals with Hepatocyte nuclear factor 6 (Homo sapiens) (UniProt Q9UBC0). The test is described as follows: ATG_HNF6_CIS: Attagene CIS-FACTORIAL HepG2 Assay for human Hepatocyte Nuclear Factor 6 (HNF6) (AID 2282952). Particulars: HepG2 Attagene cis-factorial HNF6 reporter transcription; actives raise or lower the signal. The method in brief:
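First, HepG2 cells were transfected with the multiplexed cis reporter library and dosed with chemical for 24 h. Next, RNA was reverse-transcribed, PCR-amplified and fluorescently labelled. Finally, HpaI-digested fragments were read by capillary electrophoresis.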

For test [6], the target named is Heat shock factor protein 1 (Homo sapiens) (UniProt Q00613). The test is described as follows: ATG_HSE_CIS: Attagene CIS-FACTORIAL HepG2 Assay for human Heat Shock Transcription Factor 1 (HSE) (AID 2282953). Particulars: HepG2 HSE cis-reporter, Attagene RNA transcription; actives raise or lower the signal. The method in brief: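 Reporter mRNA induction in HepG2 is measured 24 h after dosing, using transiently transfected multiplexed cis-regulated reporter units. Signal comes from capillary electrophoresis of labelled RT-PCR products, with DMSO as negative control.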
Chain of Heat shock factor protein 1 (Homo sapiens) (Q00613 whole entry, looked up): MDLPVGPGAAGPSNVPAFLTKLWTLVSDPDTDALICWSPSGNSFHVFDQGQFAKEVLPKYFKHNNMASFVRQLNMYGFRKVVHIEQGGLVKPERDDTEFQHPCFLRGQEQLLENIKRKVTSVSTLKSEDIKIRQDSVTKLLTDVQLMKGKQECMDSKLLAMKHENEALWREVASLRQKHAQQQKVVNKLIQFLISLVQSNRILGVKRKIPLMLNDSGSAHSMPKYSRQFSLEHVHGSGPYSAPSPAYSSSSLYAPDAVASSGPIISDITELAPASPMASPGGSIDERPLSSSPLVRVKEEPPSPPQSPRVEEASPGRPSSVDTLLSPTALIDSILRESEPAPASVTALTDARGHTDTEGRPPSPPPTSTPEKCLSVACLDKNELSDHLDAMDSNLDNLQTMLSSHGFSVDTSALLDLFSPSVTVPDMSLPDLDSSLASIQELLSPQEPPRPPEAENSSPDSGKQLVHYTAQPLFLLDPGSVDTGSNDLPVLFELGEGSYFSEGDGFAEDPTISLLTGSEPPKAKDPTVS

The nature of test [7]: ATG_MRE_CIS: Attagene CIS-FACTORIAL HepG2 Assay for human Metal Responsive Element (MRE) (AID 2282954). Particulars: HepG2 MRE cis-reporter transcription, Attagene multiplex; actives raise or lower the signal. The method in brief: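 Endogenous MRE-dependent transcription read as reporter mRNA in transiently transfected human HepG2 cells at 24 h. RNA reverse-transcribed, PCR-amplified, labelled and resolved by capillary electrophoresis; gain or loss relative to DMSO.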

Test [8] is described as follows: ATG_PBREM_CIS: Attagene CIS-FACTORIAL HepG2 Assay for human Phenobarbital-responsive Enhancer Module (PBREM) (AID 2282955). Conditions: HepG2 PBREM cis-reporter, Attagene multiplexed transcription; actives raise or lower the signal. The method in brief:
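Transfected liver-derived HepG2 cells exposed 24 h; PBREM reporter transcript quantified via RT-PCR and capillary electrophoresis, with activity in either direction referenced to DMSO.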

Test [9] in a line: ATG_PXRE_CIS: Attagene CIS-FACTORIAL HepG2 Assay for human Pregnane X Receptor Element (PXRE) (AID 2282957). Particulars: HepG2 Attagene CIS-FACTORIAL PXRE reporter, mRNA; actives raise or lower the signal. The method in brief:
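After a 24 h chemical incubation, total RNA from transfected HepG2 cells was reverse-transcribed and reporter cDNA amplified, FAM-labeled, HpaI-digested and sized by capillary electrophoresis. DMSO served as baseline for bidirectional curve fitting.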

The nature of test [10]: ATG_RORE_CIS: Attagene CIS-FACTORIAL HepG2 Assay for human RAR-related Orphan Receptor Element (RORE) (AID 2282959). Conditions: HepG2 Attagene cis-factorial RORE reporter, mRNA; actives raise or lower the signal. The method in brief:
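Transiently transfected HepG2 reporter cells were treated 24 h. Reporter transcripts were detected by RT-PCR and capillary electrophoresis, with bidirectional fitting against DMSO.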

A short description of test [11]: ATG_Sox_CIS: Attagene CIS-FACTORIAL HepG2 Assay for human SRY-box transcription factor (SOX) (AID 2282960). Conditions: HepG2 Attagene cis-factorial SOX reporter, mRNA; actives raise or lower the signal. The method in brief: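 Gain- or loss-of-signal endpoint, fitted bidirectionally with DMSO as negative control. Based on reporter mRNA from transfected HepG2 cells harvested 24 h post-treatment and quantified via RT-PCR and capillary electrophoresis.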

Test [12] concerns the target Transcription factor Sp1 (Homo sapiens) (UniProt P08047). Description: ATG_Sp1_CIS: Attagene CIS-FACTORIAL HepG2 Assay for human Specificity Protein 1 (Sp1) (AID 2282961). Particulars: HepG2 Sp1 cis-reporter transcription, actives raise or lower the signal. The method in brief:
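Endpoint reflects endogenous Sp1 transcriptional activity, not an exogenous fusion protein: HepG2 cells with transfected cis-regulated reporters, 24 h dosing, RT-PCR/capillary electrophoresis mRNA read-out, DMSO-normalised bidirectional fit.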

A short description of test [13]: ATG_SREBP_CIS: Attagene CIS-FACTORIAL HepG2 Assay for human Sterol Regulatory Element Binding (SREBP) (AID 2282962). Conditions: HepG2 Attagene cis-factorial SREBP reporter, mRNA; actives raise or lower the signal. The method in brief:
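Endogenous SREBP activity read as cis-element-driven reporter transcript in transiently transfected HepG2, 24 h post-dosing; quantified via RT-PCR plus capillary electrophoresis of fluorescent fragments. Gain or loss of signal fitted relative to DMSO baseline.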

A short description of test [14]: ATG_TA_CIS: Attagene CIS-FACTORIAL HepG2 Assay for human TA Basal Promoter (AID 2282964). Conditions: HepG2 Attagene CIS-factorial TA basal promoter reporter; actives raise or lower the signal. The method in brief:
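Cis-factorial format in HepG2: reporters report endogenous factors, not chimeric Gal4 fusions. After 24 h treatment, reporter transcripts were measured by RT-PCR-capillary electrophoresis fluorescence, analysed bidirectionally versus DMSO.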

A short description of test [15]: ATG_TCF_b_cat_CIS: Attagene CIS-FACTORIAL HepG2 Assay for human T-Cell-Factor with beta-catenin (TCF/b-cat) (AID 2282965). Particulars: HepG2 TCF/beta-catenin cis-reporter transcription, actives raise or lower the signal. The method in brief: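 Endogenous TCF/LEF activity read as reporter transcript level via RT-PCR and capillary electrophoresis fluorescence in transfected HepG2, 24 h exposure; gain or loss of signal fitted against DMSO controls.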

A short description of test [16]: ATG_GRE_CIS: Attagene CIS-FACTORIAL HepG2 Assay for human Glucocorticoid Response Elements (GRE) (AID 2282947). Particulars: HepG2 GRE cis-reporter, Attagene multiplex mRNA; actives raise or lower the signal. The method in brief: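 Reporter transcripts read by RT-PCR with capillary electrophoresis fluorescence after a 24 h chemical exposure of HepG2 cells transiently transfected with multiple cis-element reporter units. Gain or loss fitted against DMSO.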

Test [17] can be described thus: ATG_M_06_CIS: Attagene CIS-FACTORIAL HepG2 Assay for M06 Transcription Factor (Internal Marker) (AID 2282950). Particulars: HepG2 Attagene CIS-FACTORIAL M06 internal marker reporter; actives raise or lower the signal. The method in brief:
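Measured 24 h post-dosing in transiently transfected HepG2 cells, this internal-marker endpoint reports reporter mRNA via RT-PCR with fluorescent primer extension and capillary electrophoresis. DMSO served as negative control and baseline for bidirectional fitting.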

The target of test [18] is Paired box protein Pax-6 (Homo sapiens) (UniProt P26367). Description: ATG_Pax6_CIS: Attagene CIS-FACTORIAL HepG2 Assay for human Paired Box 6 (PAX6) (AID 2282956). Conditions: HepG2 CIS-FACTORIAL PAX6 reporter transcription, RNA readout; actives raise or lower the signal. The method in brief: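 Read-out is reporter transcript level, measured by RT-PCR with fluorescent primer extension and capillary electrophoresis after 24 h dosing of transfected HepG2 cells. Activity in either direction fitted relative to DMSO control.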
Chain of Paired box protein Pax-6 (Homo sapiens) (P26367 whole entry, looked up): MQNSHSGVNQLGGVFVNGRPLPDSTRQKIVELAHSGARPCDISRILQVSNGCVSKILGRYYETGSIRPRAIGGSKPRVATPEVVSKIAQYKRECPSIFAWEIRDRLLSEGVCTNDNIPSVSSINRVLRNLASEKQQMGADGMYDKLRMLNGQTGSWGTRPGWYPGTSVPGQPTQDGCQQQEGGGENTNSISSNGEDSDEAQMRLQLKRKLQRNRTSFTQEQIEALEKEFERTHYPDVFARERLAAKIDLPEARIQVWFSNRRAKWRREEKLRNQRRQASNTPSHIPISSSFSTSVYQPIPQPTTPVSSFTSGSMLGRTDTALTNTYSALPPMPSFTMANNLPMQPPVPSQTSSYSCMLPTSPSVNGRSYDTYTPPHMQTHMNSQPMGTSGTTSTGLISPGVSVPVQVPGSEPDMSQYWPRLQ

Test [19] deals with Signal transducer and activator of transcription 3 (Homo sapiens) (UniProt P40763). The test is described as follows: ATG_STAT3_CIS: Attagene CIS-FACTORIAL HepG2 Assay for human Signal Transducer and Activator of Transcription 3 (STAT3) (AID 2282963). Conditions: HepG2, Attagene cis-factorial STAT3 reporter transcription; actives raise or lower the signal. The method in brief: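 Readout is reporter transcript quantified by RT-PCR and capillary electrophoresis, with 6-FAM primer extension and HpaI digestion. Total RNA is taken 24 h after dosing transiently transfected HepG2 carrying cis-regulated reporter units. Bidirectional fit against DMSO.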
Chain of Signal transducer and activator of transcription 3 (Homo sapiens) (P40763 whole entry, looked up): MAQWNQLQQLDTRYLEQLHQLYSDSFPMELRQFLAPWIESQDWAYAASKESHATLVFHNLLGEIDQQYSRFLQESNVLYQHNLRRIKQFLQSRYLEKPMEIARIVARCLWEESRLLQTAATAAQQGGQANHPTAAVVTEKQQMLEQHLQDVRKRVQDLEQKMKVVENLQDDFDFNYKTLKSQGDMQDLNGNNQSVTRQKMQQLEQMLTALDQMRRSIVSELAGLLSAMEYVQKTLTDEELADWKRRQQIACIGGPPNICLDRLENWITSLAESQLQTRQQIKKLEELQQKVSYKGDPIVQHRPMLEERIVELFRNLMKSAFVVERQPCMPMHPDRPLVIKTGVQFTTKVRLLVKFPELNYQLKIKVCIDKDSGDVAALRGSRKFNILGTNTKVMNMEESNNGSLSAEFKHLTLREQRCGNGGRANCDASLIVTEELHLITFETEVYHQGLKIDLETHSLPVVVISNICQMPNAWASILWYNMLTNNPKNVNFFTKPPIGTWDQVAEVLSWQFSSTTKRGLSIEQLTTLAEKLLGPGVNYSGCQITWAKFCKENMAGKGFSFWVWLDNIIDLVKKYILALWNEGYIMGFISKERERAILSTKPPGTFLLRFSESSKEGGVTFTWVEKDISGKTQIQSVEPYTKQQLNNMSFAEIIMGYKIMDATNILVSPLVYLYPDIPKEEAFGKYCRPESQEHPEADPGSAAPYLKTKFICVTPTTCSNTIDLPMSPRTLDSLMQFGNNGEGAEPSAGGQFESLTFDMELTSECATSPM

By AC50 is commonly meant the midpoint of the concentration-response curve, whichever way the signal moves.

Chain of Hepatocyte nuclear factor 6 (Homo sapiens) (Q9UBC0 whole entry, looked up, the tested form may be a part): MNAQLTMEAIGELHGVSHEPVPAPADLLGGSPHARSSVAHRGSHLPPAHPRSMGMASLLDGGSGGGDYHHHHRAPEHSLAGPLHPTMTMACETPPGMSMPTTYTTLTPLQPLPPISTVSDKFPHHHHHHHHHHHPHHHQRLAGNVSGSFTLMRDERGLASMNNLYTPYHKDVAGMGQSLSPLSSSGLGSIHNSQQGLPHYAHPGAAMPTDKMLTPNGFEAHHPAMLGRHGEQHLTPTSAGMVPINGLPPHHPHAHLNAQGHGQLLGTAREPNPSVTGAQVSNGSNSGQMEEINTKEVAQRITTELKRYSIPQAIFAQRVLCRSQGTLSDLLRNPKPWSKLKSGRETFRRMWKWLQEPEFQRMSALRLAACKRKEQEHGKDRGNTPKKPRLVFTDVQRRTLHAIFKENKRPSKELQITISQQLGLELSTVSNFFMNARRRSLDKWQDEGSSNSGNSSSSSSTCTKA
Chain of Transcription factor Sp1 (Homo sapiens) (P08047 whole entry, looked up, the tested form may be a part): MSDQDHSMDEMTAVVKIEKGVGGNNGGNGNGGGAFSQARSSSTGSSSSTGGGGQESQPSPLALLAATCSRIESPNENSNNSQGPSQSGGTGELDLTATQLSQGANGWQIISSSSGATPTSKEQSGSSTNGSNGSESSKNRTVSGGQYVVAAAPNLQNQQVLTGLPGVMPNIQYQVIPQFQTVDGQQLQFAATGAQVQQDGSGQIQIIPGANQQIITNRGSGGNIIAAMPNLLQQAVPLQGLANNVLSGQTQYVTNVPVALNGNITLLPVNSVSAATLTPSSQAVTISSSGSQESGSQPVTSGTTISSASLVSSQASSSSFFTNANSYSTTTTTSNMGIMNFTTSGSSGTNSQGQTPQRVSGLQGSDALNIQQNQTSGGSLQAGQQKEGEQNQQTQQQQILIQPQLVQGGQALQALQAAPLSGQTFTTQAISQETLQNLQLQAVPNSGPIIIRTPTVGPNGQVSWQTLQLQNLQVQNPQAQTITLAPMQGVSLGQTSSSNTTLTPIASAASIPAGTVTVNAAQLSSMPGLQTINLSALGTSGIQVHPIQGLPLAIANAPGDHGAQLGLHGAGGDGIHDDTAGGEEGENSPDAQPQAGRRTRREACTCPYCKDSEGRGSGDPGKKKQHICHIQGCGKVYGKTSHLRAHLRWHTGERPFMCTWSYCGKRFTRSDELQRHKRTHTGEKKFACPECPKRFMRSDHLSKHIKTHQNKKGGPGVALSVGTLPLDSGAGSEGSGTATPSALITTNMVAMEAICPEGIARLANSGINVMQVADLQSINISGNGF
Chain of Hypoxia-inducible factor 1-alpha (Homo sapiens) (Q16665 whole entry, looked up): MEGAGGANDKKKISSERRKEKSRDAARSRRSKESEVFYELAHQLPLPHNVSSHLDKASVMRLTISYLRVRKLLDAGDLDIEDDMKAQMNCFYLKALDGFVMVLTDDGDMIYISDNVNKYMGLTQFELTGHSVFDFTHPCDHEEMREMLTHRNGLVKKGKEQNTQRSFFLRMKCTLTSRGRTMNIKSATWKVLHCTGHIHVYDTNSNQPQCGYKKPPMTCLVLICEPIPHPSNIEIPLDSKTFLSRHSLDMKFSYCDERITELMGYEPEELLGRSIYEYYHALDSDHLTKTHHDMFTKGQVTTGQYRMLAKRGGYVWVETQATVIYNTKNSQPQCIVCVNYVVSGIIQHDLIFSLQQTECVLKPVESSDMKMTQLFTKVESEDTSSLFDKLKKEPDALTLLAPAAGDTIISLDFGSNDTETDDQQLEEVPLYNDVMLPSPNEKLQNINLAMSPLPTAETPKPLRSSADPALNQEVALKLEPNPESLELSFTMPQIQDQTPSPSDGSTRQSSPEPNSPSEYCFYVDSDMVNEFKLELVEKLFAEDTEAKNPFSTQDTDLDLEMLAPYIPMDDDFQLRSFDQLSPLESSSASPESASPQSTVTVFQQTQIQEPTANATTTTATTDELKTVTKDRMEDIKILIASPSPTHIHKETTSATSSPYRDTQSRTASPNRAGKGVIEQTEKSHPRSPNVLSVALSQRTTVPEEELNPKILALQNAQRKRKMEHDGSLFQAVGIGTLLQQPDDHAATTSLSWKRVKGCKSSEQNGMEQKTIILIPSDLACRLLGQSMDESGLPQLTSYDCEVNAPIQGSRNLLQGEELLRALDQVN

`C[C@]12C=CC3=C4CCC(=O)C=C4CC[C@H]3[C@@H]1CC[C@@H]2O`: the half-maximal activity concentration (AC50) in test [1] was 760 nM (active) and 26.7 µM (active) and 26.8 µM (active); in test [2], 59.8 µM (active) [middle of 4 runs]; in test [7], 100 µM (active) and 44.5 µM (active) and 52.5 µM (active); in test [9], 40.2 µM (active) and 57.3 µM (active); in [10] it was 20.1 µM (active); in test [12], 8.08 µM (active). The AC50 in test [13] is 4.15 µM (active); in test [15], 47.7 µM (active) and 33.4 µM (active) and 19.4 µM (active). For the same compound, the call in test [1], in test [2], in test [3], in test [4], in [5] and in test [6] was inactive. Moreover, the compound was called inactive in test [7], in [8], in test [9], in test [10], in [11] and in test [12]. Besides, the compound was called inactive in [13], in test [14] and in test [15].

On to `c1ccc(NNc2ccccc2)cc1`, for which the compound was called inactive in test [1], in test [16], in test [2], in test [3], in test [17] and in test [4]. For the same compound, the compound was classed as inactive in [5], in test [6], in test [7], in test [18], in test [9] and in [10]. Also, the call in test [11], in test [12], in test [13], in test [14] and in [15] was inactive.

On to `O=P(OCCCl)(OCCCl)OCCCl`, for which the result in test [1], in test [16], in test [2], in test [3], in test [17] and in test [4] was inactive. Also, the result in [5], in [6], in test [7], in [8], in test [18] and in test [10] was inactive. Moreover, the result in [11], in test [12], in test [13], in test [19], in test [14] and in [15] was inactive. For the same compound, the half-maximal activity concentration (AC50) in test [9] is 43.6 µM (active).

`Cc1ccc([N+](=O)[O-])cc1`: the call in [16], in [2], in test [3], in test [17], in test [4] and in test [5] was inactive. Besides, the compound was classed as inactive in test [6], in test [7], in test [8], in test [9], in test [10] and in test [11]. Also, the result in test [12], in test [13], in test [14] and in [15] was inactive.
